Compounds with a hit are over-represented: about 12% of the library has one in this group of screens.
LASV entry inh: blocks Lassa virus binding to or entry into cells; Lassa virus pseudotype entry inhibition, cell reporter; 300,000 compounds, 1.2% hits; Potency, µM (doses to about 37.9 µM), inactives show at the top dose activity change, negative = inhibition, actives largely listed as inhibitors; AID 540256; calls by dose curve; tested in HEK293 cells; also: potency is read from the fitted curve at half-maximal effect; % is scaled to controls: 0 for no effect and ±100 for the full control effect; nearly all actives have a fitted effect of over 50% in size
Shiga inhibitor: blocks Shiga toxin action in Vero cells. Vero cells, Shiga toxin protein synthesis inhibition reporter. inhibition, % at 38.7 µM. AID 2315. 290,000 compounds, 9.2% hits; in the data active = inhibition mostly above about 28%, no sharp cut-off; inactive = mostly below about 43%; also: 0% is about no effect
Marburg entry inh: blocks Marburg virus binding to or entry into cells; Marburg virus pseudotyped entry inhibition, cell reporter; Potency, µM (titrated, usually from 37.8 µM), for the others: at the highest dose activity change, negative = inhibition, usual class: inhibitors; 300,000 compounds, 1.8% hits; calls by dose curve; tested in HEK293 cells; also: potency is read from the fitted curve at half-maximal effect; % is scaled to controls: 0 for no effect and ±100 for the full control effect
Cycloheximide cs: affects cycloheximide protein synthesis inhibition readout, counter-screen; cell reporter, cycloheximide protein synthesis inhibition counterscreen; max response, %; 300,000 compounds, 12% hits; AID 2314; in the data active = max response mostly above about 13%, no sharp cut-off; inactive = mostly below about 14%; also: read at 38.3 µM for the half of the compounds with a filed dose; 0% is about no effect
The depositor's hits bear a star; ? = inconclusive; nt = not tested or not shown; [ ] = another dose, or the depositor's remark.

SMILES | LASV entry inh | Shiga inhibitor | Marburg entry inh | Cycloheximide cs
Cc1ccc(C(=O)N2CCN(C)CC2)cc1[N+](=O)[O-] | nt | -5 | nt | -2
O=C(Nc1nccs1)c1cc2c(s1)-c1ccccc1OC2 | nt | 71* | nt | 21*
COc1ccc(NC(=O)CSC2=Nc3ccccc3C3=NC(CC(=O)NCc4ccc5c(c4)OCO5)C(=O)N23)cc1 (configuration not stated) | 3%[46.1 µM] | nt | nt | nt
CC(C)=CCN1CCN(Cc2cc(C(C)C)n[nH]2)CC1CCO (configuration not stated) | ? | -4 | -3%[46.1 µM] | -3
CC(C)(C)NC(=O)NC(=O)COC(=O)c1c(F)cccc1Cl | nt | 109* | 30%[46.1 µM] | 36*
CCOc1cccc2sc(NC(=O)CCS(=O)(=O)c3ccccc3)nc12 | ? | 5 | 10µM* | 13
OC[C@H]1O[C@@H](n2cnc3cc(Cl)c(Cl)cc32)[C@H](O)[C@H]1O | nt | -5 | nt | -3
O=C(C/C=N/OCc1ccc(Cl)cc1)c1cnc(-c2ccccc2)s1 | ? | 31 | -6% | -3
CCOC(=O)C1(Cc2ccccc2C(F)(F)F)CCN(CC(O)CO)CC1 (configuration not stated) | -11% | -8 | ? | -1
Cc1ccc(C[n+]2cccc(-c3ccccc3)c2)c(C)c1 | ? | -14 | ? | -4
COc1ccc(-n2nc([N+](=O)[O-])c(=NC3CCN(Cc4ccccc4)CC3)n2O)cc1 | -1%[46.1 µM] | 17 | ? | 21
CCn1cnc2cc(NCc3ccc(C)cc3)ccc21 | 7% | 90* | 1% | 60*
CCOc1cccc(C(=O)NC2CCCCC2)c1 | 4% | 101* | 3% | 30*
CCS(=O)(=O)NCCc1csc(-c2ccccc2)n1 | 13% | 71* | 20% | 57*
CN(C)CCCN(C(=O)c1cc2ccccc2oc1=O)c1nc2ccc(F)cc2s1 | 7% | 20 | -7% | 13*
CC1(C)COC(c2coc3ccccc3c2=O)OC1 | 26% | 87* | ? | 46*
CN1CCN(c2ccc(NC(=O)c3ccc(Cl)cc3Cl)cc2)CC1 | nt | nt | nt | 15*
COc1ccc(OC)c(NC(=O)Cc2ccc(NC3=NC4CS(=O)(=O)CC4S3)cc2)c1 (configuration not stated) | nt | 12 | nt | -2
CC(C)(C)c1ccc(-c2noc(C(=O)NN)n2)cc1 | ? | 20 | -21%[46.1 µM] | 2
CCCn1nc(NC(=O)c2cccs2)c2cc3cc(C)ccc3nc21 | ? | 37* | 1%[46.1 µM] | 25*
COCCN1C(=O)CC[C@@]23C1=NC(C(=O)OC)=C(C(=O)OC)[C@@H]2N(CC=C(C)C)c1ccccc13 | nt | nt | -14%[14.2 µM] | nt
Cc1cccc2sc(NC(=O)CSCc3ccccc3)nc12 | ? | 62 | ? | 18*
O=S(=O)(NCc1csc(-c2ccccc2)n1)c1ccc(Cl)s1 | nt | -6 | nt | 5
CCn1nc(C)cc1C(=O)N1CCc2c([nH]c3ccccc23)C1c1cc(F)ccc1F (configuration not stated) | 3% | 82* | ? | 55*
O/N=C/c1ccn(-c2ccc(Br)cc2)c1 | nt | 69* | nt | 40*
SMILES | LASV entry inh | Shiga inhibitor | Marburg entry inh | Cycloheximide cs
CN(C)c1ccc(/C=N/NC(=O)C[n+]2ccccc2)cc1 | -1%[46.1 µM] | nt | 0%[46.1 µM] | nt
CN1CCC(N(C)C(=S)Nc2ccc(F)cc2)CC1 | nt | -3 | nt | -1
CCn1cnc2c(=O)oc3ccc(S(=O)(=O)N4CCN(c5cc(C)ccc5C)CC4)cc3c21 | 20%[46.1 µM] | nt | 2%[46.1 µM] | nt
Cc1ccc(NS(=O)(=O)c2c(C(=O)N3CCCC3)c(C)n(C)c2C)cc1 | ? | -4 | 12%[46.1 µM] | 1
Cc1nnc(SCc2cnc(-c3ccc(C(C)C)cc3)s2)n1C | -4% | 39 | 4% | 27*
Nc1c(C(=O)NC2CC2)sc2nc3c(c(-c4ccco4)c12)CC/C3=C/c1ccco1 | 7% | -5 | 4.5µM* | -2
O=C(Nc1ccc(Cl)cc1)c1ccc(OC2CSC2)cc1 | nt | 66 | nt | 18*
CC(=O)N1CCN(CC(=O)Nc2cccc(S(=O)(=O)N3CCCCC3)c2)CC1 | -9%[46.1 µM] | nt | -6%[46.1 µM] | nt
COc1cccc2cc(C(N)=O)/c(=N/NC(=O)COc3ccc(Cl)cc3)oc12 | nt | -4 | 3% | -4
O=c1[nH]c(C2CCN(S(=O)(=O)/C=C/c3ccccc3)CC2)nc2c1nnn2Cc1ccccc1 | ? | -12 | -30%[46.1 µM] | -3
COc1cccc(-c2cc(C(=O)N3CCN(c4ncccn4)CC3)c3ccccc3n2)c1 | ? | 59* | ? | 19*
CCOc1cc(/C=N/NC(=O)C(=O)N/N=C/c2ccc(O)c(OCC)c2)ccc1O | -11% | 4 | -14% | -1
C/C(=N\NC(=O)c1csc(C)c1C)c1ccc(Cl)s1 | 27% | 72* | 23% | 33*
Cc1ccc(O)c(-n2nc3ccccc3n2)c1 | ? | 90* | ? | 44*
COc1cccc(OCCOc2ccc(/C=C3/SC(=S)NC3=O)cc2)c1 | nt | 2 | nt | -1
COc1ccc(OC)c(/C=N/NC(=O)c2[nH]nc3c2CCc2ccccc2-3)c1 | -19% | -11 | 0% | 5
CN(C)CCN(C(=O)c1ccc2ccccc2c1)c1nc2ccc(F)cc2s1 | nt | 57 | nt | 18*
COc1ccc(Cc2nc3ccc(C(=O)NCc4cc(C)no4)cc3o2)cc1OC | 2% | -2 | -18% | -2
CCOC(=O)c1sc2nc3c(cc2c1N)COC(C)(C)C3 | ? | 29* | ? | 38*
Fc1cccc(CNCCc2c[nH]c3ccccc23)c1 | nt | 2 | nt | -3
Cc1ccc(-c2noc(C3CCN(S(C)(=O)=O)CC3)n2)o1 | -3% | 80* | 7% | 20*
CCCCOc1ccc(/C=N/NC(=O)c2csc(C)c2C)cc1 | ? | 24 | -24% | 9
Cc1ccc(N2C(=O)c3n[nH]c(C)c3C2c2ccc(Cl)cc2)cc1 (configuration not stated) | -13%[46.1 µM] | nt | ? | nt
CCOc1cc(/C=C2\SC(=S)N(NS(=O)(=O)c3ccccc3)C2=O)ccc1O | nt | -5 | nt | -6
CC(NC(=O)c1noc2c1CCCCC2)c1ccccc1 (configuration not stated) | 12% | 45* | 29% | 33*
SMILES | LASV entry inh | Shiga inhibitor | Marburg entry inh | Cycloheximide cs
CC(=O)Nc1ccc(C(=O)OCC(=O)NC(=O)NC2CCCCC2)cc1 | -15% | -13 | ? | 1
CCc1nc2cccnc2n1-c1ccc(CC(=O)Nc2cccc(C)c2C)cc1 | 12%[46.1 µM] | nt | nt | nt
O=C(Nc1ccccc1)N1CCOCC1 | 16% | -10 | -11% | -2
Cc1cc(C(=O)OCC(=O)NCc2cccs2)ccc1[N+](=O)[O-] | ? | nt | -32% | nt
Cc1cccc(CSCc2nnc(N)s2)c1 | 4% | 39* | ? | 19*
COc1ccc(-c2csc3nc(-c4ccccc4OC)oc(=O)c23)cc1 | -4%[46.1 µM] | -6 | ? | -2
Cc1ccc(C)c(NC(=S)NNC(=O)c2ccc(Br)o2)c1 | nt | 70* | nt | 16*
Cc1occc1C(=O)Nc1ccc2c(c1)OCO2 | ? | 78* | -1% | 37*
CSc1cccc(N2CC(C(=O)NCCC3=CCCCC3)CC2=O)c1 (configuration not stated) | ? | nt | 6% | nt
O=C(COc1cccc2c1CCN(Cc1ccccc1)C2=O)NCc1ccco1 | -4% | 4 | -5% | 10

From PubChem BioAssay
